# High-throughput results from PubChem.
# Hits are enriched below; roughly 19% of the tested compounds scored in any of these assays.
# TDP1 cell noCPT: qHTS for Inhibitors of human tyrosyl-DNA phosphodiesterase 1 (TDP1): qHTS in cells in absence of CPT. DT40 Tdp1-/- hTDP1 cells, no CPT, ATP luminescence, 48 h. Potency, µM (top dose mostly 46.2 µM), for the others: top-dose activity change, negative = growth inhibition, hits mostly inhibitors. 420,000 compounds, 15% hits. AID 686978, 2013; also: potency is read from the fitted curve at half-maximal effect; % is scaled to controls: 0 for no effect and ±100 for the full control effect; nearly all actives have a fitted effect of over 55% in size
#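 Chicken DT40 Tdp1-/- cells complemented with human TDP1, screened without camptothecin (DMSO vehicle only), 400 cells/well. Compounds pin-transferred, cells incubated at 37 °C for at least 48 hr. Growth read as ATP-dependent luminescence (CellTiter-Glo, 30 min at RT).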
# TGFb inhibitor: inhibitors of TGF-b signaling | HepG2 CAGA-GFP TGF-b/SMAD3 reporter, GFP fluorescence, 18 h; TGF-beta stimulated, 500 pg/mL final | Potency, µM (doses to about 46.1 µM), for inactives: at the highest dose activity, negative = inhibition, hits mostly inhibitors | 410,000 compounds, 1.2% hits; also: potency is read from the fitted curve at half-maximal effect; % is scaled to controls: 0 for no effect and ±100 for the full control effect; nearly all actives have a fitted effect of over 65% in size
#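 GFP signal (ex488/em500-530) from TGF-beta-stimulated HEPG2 CAGA-GFP cells, 500 pg/mL final, 18 h at 37 degrees C in DMEM plus 1% FBS, normalized to unstimulated and DMSO-stimulated controls.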
# DT40 TDP1 CPT: growth inhibition of DT40 Tdp1-/-;hTDP1 cells with camptothecin (screen for TDP1 inhibitors); chicken DT40 Tdp1-/-;hTDP1 cells + 20 nM CPT, ATP luminescence, 48 h; Potency, µM (top dose mostly 46.2 µM), inactives show at the highest dose activity change, negative = growth inhibition, most hits filed as inhibitors; 420,000 compounds, 12% hits; AID 686979; also: potency is read from the fitted curve at half-maximal effect; % is scaled to controls: 0 for no effect and ±100 for the full control effect; nearly all actives have a fitted effect of over 55% in size
#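 Cell growth measured by CellTiter-Glo luminescence after a minimum 48 h, 37 C compound exposure with 20 nM CPT in Tdp1-knockout DT40 cells stably expressing hTDP1, seeded 400/well; qHTS titration format.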
# HepG2 viability: kills HepG2 cells in TGF-b inhibitor counter-screen; HepG2 CAGA-GFP viability, ATP luminescence, 18 h; Potency, µM (series often up to 46.1 µM), without a hit: at the highest dose activity change, negative = cytotoxicity, usual class: cytotoxic; 410,000 compounds, 0.76% hits; also: potency is read from the fitted curve at half-maximal effect
#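 HepG2 CAGA-GFP cells (1000/well, DMEM with 1% FBS) received compound, then TGF-beta at 500 pg/mL final, and were incubated 18 hours at 37 degrees C. Viability was read by CellTiter-Glo luminescence. Media-only wells were set as complete cell-killing and DMSO as no toxicity.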
# TDP1 block: blocks human tyrosyl-DNA phosphodiesterase 1 | 350,000 compounds, 0.28% hits | recombinant TDP1, AlphaScreen DNA substrate cleavage | AID 485290 | Potency, µM (highest dose often 130 µM), without a hit: at the top dose activity change, negative = inhibition, usual class: inhibitors | Q9NUW8; also: potency is read from the fitted curve at half-maximal effect; % is scaled to controls: 0 for no effect and ±100 for the full control effect; nearly all actives have a fitted effect of over 40% in size
# Target sequence (Q9NUW8 whole entry, looked up): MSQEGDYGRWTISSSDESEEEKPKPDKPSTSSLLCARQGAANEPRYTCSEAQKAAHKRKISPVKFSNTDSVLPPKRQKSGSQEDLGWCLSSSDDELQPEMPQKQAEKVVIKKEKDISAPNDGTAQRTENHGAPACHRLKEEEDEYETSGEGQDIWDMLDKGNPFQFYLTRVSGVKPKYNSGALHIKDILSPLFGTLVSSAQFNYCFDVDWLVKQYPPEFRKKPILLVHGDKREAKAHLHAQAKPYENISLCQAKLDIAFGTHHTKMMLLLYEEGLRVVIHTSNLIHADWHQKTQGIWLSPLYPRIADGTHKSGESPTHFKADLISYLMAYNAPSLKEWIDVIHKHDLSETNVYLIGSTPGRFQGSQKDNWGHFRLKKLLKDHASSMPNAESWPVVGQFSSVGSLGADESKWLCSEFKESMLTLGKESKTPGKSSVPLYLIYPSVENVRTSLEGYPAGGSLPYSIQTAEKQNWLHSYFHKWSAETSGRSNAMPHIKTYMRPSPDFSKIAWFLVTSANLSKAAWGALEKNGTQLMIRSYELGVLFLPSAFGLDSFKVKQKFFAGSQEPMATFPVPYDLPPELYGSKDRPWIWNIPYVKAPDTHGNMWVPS
#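 Here, a 5' biotin and 3' phosphotyrosine-FITC DNA oligonucleotide reports Tdp1 activity: intact substrate bridges AlphaScreen beads, while cleavage leaves a 3' phosphate and drops signal. All incubations at room temperature.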
# IL1B secr inh: inhibitors of inflammasome signaling (IL-1 beta secretion) | activity change, % at 57.5 µM | THP-1 LPS/ATP IL-1B secretion, AlphaLISA, 16 h; hits give low values | 360,000 compounds, 4.7% hits | AID 743279; in the data active = activity change below about -50%; inconclusive = mostly about -30% to -49%; also: % is scaled to controls: 0 for no effect and ±100 for the full control effect
#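 THP-1 cells pretreated 1 hr with compounds (up to 57.5 uM final), then stimulated with LPS (250 ng/mL final) plus ATP (1.25 mM final); secreted IL-1B measured by AlphaLISA after 16 hr, decreased signal indicating inhibition.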
# An asterisk follows results filed as active; u = inconclusive; x = no result given; [ ] = dose if it differs, or a comment. Unless noted, calls follow the shape of the dose curve; as a rule, active = well fitted curve in the direction sought with a large enough effect; inconclusive = small, poorly fitted or top-dose-only effect, or another doubt; inactive = no such curve, though single readings can be large; an effect the other way counts as inactive or inconclusive.
SMILES,TDP1 cell noCPT,TGFb inhibitor,DT40 TDP1 CPT,HepG2 viability,TDP1 block,IL1B secr inh
CS(=O)(=O)Nc1cccc(NC(=O)C2Cc3c(-c4ccccc4)ccnc3O2)c1 (stereo unspecified),7.3µM*,-12%,10µM*,-60%,x,-2
CCn1cc(C(=O)O)c(=O)c2cc(F)c(N3CCN(C(=S)NC(=O)c4ccccc4F)CC3)cc21,15µM*,-4%,-20%,-14%,4%,-12
CN(CCCNC(=O)C1CCC(=O)N1Cc1ccccc1Cl)c1ccccc1 (stereo unspecified),u,-2%,-21%,-16%,-2%,-12
O=c1[nH]c(Cc2ccccc2)nc2c1oc1ccccc12,u,u,6.5µM*,-4%,2%,0
O=C(CCc1ccccc1)NNC(=O)Nc1ccc(Br)cc1,-9%,-3%,-24%,4%,0%,-8
CCOC(=O)c1cc(S(=O)(=O)Nc2ccc(OC)c(Cl)c2)[nH]n1,-22%,4%,u,-31%,4%,x
O=C(Cn1c(-c2cccs2)cc2cc(Cl)ccc21)N1CCN(c2ccccc2)CC1,-28%,u,u,-25%,2%,x
COc1ccccc1-c1cccc(-c2nc(C(=O)N3CCCCC3)cc3c2[C@H](CCO)N(S(=O)C(C)(C)C)C3)c1 (stereo partly specified),18µM*,-9%,21µM*,5%,x,-9
CC1Sc2ccc(S(=O)(=O)N3CCC(C(=O)NCc4ccc(Cl)cc4)CC3)cc2NC1=O (stereo unspecified),15µM*,u,16µM*,3%,4%,-20
Cc1ccc(C(=O)Nc2cccc3cccnc23)cc1C,u,-5%,u,-32%,x,-16
C[C@H]1CCCCO[C@H](CN(C)S(=O)(=O)c2cn(C)cn2)[C@@H](C)CN([C@@H](C)CO)C(=O)c2cc(NS(=O)(=O)c3ccccc3)ccc2O1,-3%,34%,8%,2%,x,4
Cc1cc(Cl)ccc1NC(=O)CS(=O)(=O)c1cccc2nsnc12,u,-3%,u,-22%,1%,x
Cc1ccc(CNC(=O)Cn2c(=O)ccc3cc(S(=O)(=O)N4CCC(C)CC4)ccc32)cc1,u,-26%,u,-7%,-2%,x
C=CC[C@@H](CC(=O)N(CCO)Cc1ccccc1)C(=O)N[C@@H](C)COC(=O)[C@@H](CC=C)Cc1ccc(F)cc1,16µM*,-22%,u,-15%,-2%,-3
CCC(=O)N1CCc2cc(Br)cc(S(=O)(=O)N3CCCC(C(=O)Nc4cc(C)ccc4OC)C3)c21 (stereo unspecified),u,0%,-21%,-7%,4%,x
O=c1[nH]c(=O)n(Cc2ccco2)c2c1C(C(F)(F)F)(C(F)(F)F)N=C(C1CCCCC1)N2,-18%,16%,u,-75%,0%,6
COc1ccccc1-c1cnc(C(O)c2ccc(C)cc2)[nH]1 (stereo unspecified),18µM*,30%,-27%,-4%,x,0
CNS(=O)(=O)c1cn(CC(=O)Nc2ccc(OC)c(Cl)c2)cc1S(=O)(=O)NC,-9%,0%,0%,-7%,3%,x
Cn1cnc2c(F)c(Nc3ccc(Br)cc3Cl)c(C(=O)NOCCO)cc21,3%,x,1%,x,x,x
Cc1nc2c(-c3ccccc3)c(C)nn2c(C)c1CCC(=O)NCc1ccccc1,u,-22%,-21%,-15%,1%,x
O=c1c2cc(Cl)ccc2[nH]c(=S)n1Cc1ccccn1,u,u,18µM*,-57%,-3%,23
CCOc1ccc(Nc2nc(C)c(NC(=O)c3cccc(OC)c3)c(Nc3ccc(OCC)cc3)n2)cc1,2.3µM*,u,1.5µM*,-17%,4%[12.3 µM],x
Cn1cc(C(=O)c2ccc(Cl)cc2Cl)cc1C(=O)N/N=C(\N)COc1ccc(F)cc1,16µM*,-6%,u,-3%,11%,-1
CCOc1ccc(-n2cc(-c3ccccc3)c3c(SC(C)C(=O)OC)ncnc32)cc1 (stereo unspecified),u,-2%,u,-37%,3%,37
CCc1nc2c(OCc3ccccc3C(=O)OC)cccn2c1N(C)C(=O)c1cccc(OC)c1,23µM*,2%,13µM*,-1%,x,-3
SMILES,TDP1 cell noCPT,TGFb inhibitor,DT40 TDP1 CPT,HepG2 viability,TDP1 block,IL1B secr inh
CCN(CC)S(=O)(=O)c1cc(NC(=O)c2ccc3c(c2)NC(=O)C(C)S3)ccc1C (stereo unspecified),21µM*,u,21µM*,-36%,2%,-58*
O=C(NCc1ccccn1)c1ccc(Cn2c(=S)[nH]c3ccc(Br)cc3c2=O)cc1,6.5µM*,-15%,u,-15%,-2%,12
CCCCCCCCC1=NCCc2c1[nH]c1ccccc21,21µM*,u,u,16µM*,x,-94*
CCCCCC[C@@H](CCC)C(=O)O,-3%,x,13%,x,x,x
CCC(c1nnnn1-c1ccc2c(c1)OCCO2)N1CCN(c2ccccc2)CC1 (stereo unspecified),u,x,u,x,x,26
COc1cccc(CNC(=O)C2CCN(C(=O)c3cnn(-c4ccccc4)c3-n3cccc3)CC2)c1,u,u,u,-18%,0%,x
O=C(c1ccco1)N1CCN(CC(O)COc2ccc3oc4ccccc4c3c2)CC1 (stereo unspecified),u,u,18µM*,-49%,6%,-24
CCOC(=O)C1(Cc2cccc(Cl)c2)CCCN(C(=O)c2occc2C)C1 (stereo unspecified),-21%,-7%,u,-8%,3%,19
O=C(Nc1cc(Cl)cc(Cl)c1)c1ccc(F)c(S(=O)(=O)NC2CCCC2)c1,18µM*,u,16µM*,-111%,3%,x
COc1cc(NC(=O)c2cccc3c2C(=O)N(Cc2cccnc2)C3)cc(OC)c1OC,u,-3%,u,-16%,5%,-56*
N#Cc1c(-c2cccs2)cc(-c2cccnc2)nc1N,u,u,u,-4%,5%,35
COc1ccc(CNC(=O)CSCc2cnn(-c3ccccc3)c2-n2cccc2)cc1,23µM*,u,-25%,-24%,6%,-22
Cc1cc(C)nc(N/N=C/c2ccccc2Cl)n1,-25%,3%,-26%,-1%,x,-26
Cc1cc(N2CCN(C(=O)c3[nH]c(C(F)(F)F)nc3-c3ccccc3)CC2)c2ccccc2n1,15µM*,u,16µM*,-53%,x,43
Cc1ccc(S(=O)(=O)CCC(=O)Nc2nc(-c3cccnc3)cs2)cc1,u,-21%,15µM*,-14%,-3%,-10
